The sample as a whole holds a higher share of hits than the screen did.
HTT cytoprotect – qHTS Multiplex Assay to Identify Dual Action Probes in a Cell Model of Huntington: Cytoprotection (ATP); Potency, µM (top dose mostly 56.4 µM), for inactives: cytoprotection (ATP increase), hits mostly activators; hit rate 0.14% among 230,000; PC12 HTT-Q103 induced, cytoprotection, ATP luminescence, 40 h; also: potency is read from the fitted curve at half-maximal effect; % of control where 0% means no effect; nearly all actives have a fitted effect of over 45% in size
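Compounds were screened for protection of PC12 cells against cell death after tebufenozide induction (100 nM final) of mutant Huntingtin exon 1 (Q103) fused to GFP.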
HTT aggregate – qHTS Multiplex Assay to Identify Dual Action Probes in a Cell Model of Huntington: Aggregate Formation (GFP). PC12 HttQ103-GFP aggregates, Acumen cytometry, 40 h. Potency, µM (series often up to 46.1 µM), without a hit: at the highest dose activity change, negative = inhibition, hits mostly inhibitors. hit rate 1.1% among 220,000; also: potency is read from the fitted curve at half-maximal effect; % is scaled to controls: 0 for no effect and ±100 for the full control effect; nearly all actives have a fitted effect of over 60% in size
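Steps: seed 1500 PC12 HTTQ103-GFP cells/well; add tebufenozide, 100 nM final; add compound titration; add ATPLite reagent; quantify GFP aggregates by laser scanning cytometry.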
PNC inhibitor – High Content Assay for Compounds that inhibit the Assembly of the Perinucleolar Compartment; PC3M PTB-GFP, PNC prevalence imaging, 16 h; stronger effect = lower value; hit rate 3.1% among 140,000; activity change (PNC), negative = inhibition, % at 10 µM; AID 2417, 2010;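 active = readout at or below -70, meaning at least 70% loss of cells showing the perinucleolar compartment, a nuclear body marking cancer cells; inconclusive = readout between -30 and a set limit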;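 also: plate controls were DMSO wells for no effect and camptothecin positive control wells for full effect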
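Compounds are pinned in duplicate onto adhered PC3M cells stably expressing GFP-tagged PTB and incubated 16 h at 37 C. Cells are then fixed, nuclei stained with Hoechst, and PNC-positive cells counted.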
* marks the source's active call; other numbers are inactive results; [ ] = another dose, or the depositor's remark. Unless noted, calls follow the shape of the dose curve; as a rule, active = well fitted curve in the direction sought with a large enough effect; inconclusive = small, poorly fitted or top-dose-only effect, or another doubt; inactive = no such curve, though single readings can be large; an effect the other way counts as inactive or inconclusive.

What do the screens show for `COc1ccc(-c2c(C)n([O-])c3c([n+]2=O)CCCCC3)cc1OC`?
HTT cytoprotect: -6.0%; HTT aggregate: -10.9%[9.22 µM]

What do the screens show for `Cn1c2c(c(=O)n(C)c1=O)C(NC(=O)C(C)(C)C)(C(F)(F)F)C(=O)N2` (centres undefined)?
HTT cytoprotect: -8.2%; HTT aggregate: 12.8%; PNC inhibitor: -4.3

What do the screens show for `Cc1ccc(S(=O)(=O)NCC(=O)NCC(=O)N2CCN(c3ncccn3)CC2)cc1C`?
HTT cytoprotect: 32.8%[10 µM]; HTT aggregate: 39.0%[9.22 µM]

Results for O=C1Nc2ccccc2N(O)N1c1ccc(S(=O)(=O)N2CCCCCC2)cc1 ?
HTT cytoprotect: 2.7%[10 µM]; HTT aggregate: 2.3%; PNC inhibitor: -82.1*

What do the screens show for `COCCn1c(=O)cnc2cnc(N3CCOCC3)nc21`?
HTT cytoprotect: -25.1%

How did CCCCN(C)C1=CC2=CC(=C(C#N)C#N)CCC2CC1 (centres undefined) do in these assays?
HTT cytoprotect: 5.9%[10 µM]; HTT aggregate: 0.316µM*; PNC inhibitor: -82.6*

What do the screens show for `CCn1cc(CNC(=O)c2cccc([N+](=O)[O-])c2)cn1`?
HTT cytoprotect: -1.1%[10 µM]; HTT aggregate: 2.0%; PNC inhibitor: 26.4

Results for COc1cc([N+](=O)[O-])cc(/C=N/NC(=O)c2cncc(Br)c2)c1O ?
HTT cytoprotect: 27.9%[10 µM]; HTT aggregate: 0.9%[9.22 µM]

How did CN(Cc1ccccc1)c1nc(CN2CCOCC2)nc2scc(-c3ccccc3)c12 do in these assays?
HTT cytoprotect: 2.6%[10 µM]; HTT aggregate: -26.1%; PNC inhibitor: -0.4

What do the screens show for `Cc1ccc2c(c1)C=CC(C)N2C(=O)c1ccccc1` (centres undefined)?
HTT cytoprotect: 9.8%; HTT aggregate: 10.6%; PNC inhibitor: -14.4

How did COc1ccc(C2C(C(=O)Nc3cccnc3)=C(C)Nc3nc(-c4cccs4)nn32)cc1 (centres undefined) do in these assays?
HTT cytoprotect: 16.3%[10 µM]; HTT aggregate: -1.3%; PNC inhibitor: -8.2

Results for Cc1ccc(/C=N/NC(=O)CCCOc2ccc(Cl)cc2Cl)cc1 ?
HTT cytoprotect: 32.7%[10 µM]; HTT aggregate: -8.5%; PNC inhibitor: 48.3

What do the screens show for `CCOc1cc(CNc2ccc(S(N)(=O)=O)cc2)cc(Cl)c1OC`?
HTT aggregate: 16.7%; PNC inhibitor: inconclusive

Results for CN(Cc1ccco1)c1cc(-c2ccccc2Cl)ncn1 ?
HTT cytoprotect: -10.7%

What do the screens show for `CS(=O)(=O)Oc1ccc(Br)cc1/C=C1/N=C(c2ccco2)OC1=O`?
HTT cytoprotect: 13.7%[10 µM]; HTT aggregate: 14.7%; PNC inhibitor: 28.8

Results for COc1cccc(CC(=O)Nc2nc3c(s2)C(=O)CC(C)(C)C3)c1 ?
HTT cytoprotect: -12.9%; HTT aggregate: -36.4%

How did COc1ccc(CNC(=O)c2cc3c(C)nc4ccccc4c3o2)c(OC)c1 do in these assays?
HTT cytoprotect: 6.6%; HTT aggregate: 3.98µM*; PNC inhibitor: -17.8

How did Cc1nnsc1SCCNC(=O)c1c(F)cccc1F do in these assays?
HTT cytoprotect: 6.1%[10 µM]; HTT aggregate: 0.4%; PNC inhibitor: -81.5*

How did COc1ccc(-n2cc(-c3ccccc3)[n+]3c2CCCCC3)cc1 do in these assays?
HTT cytoprotect: -2.3%[10 µM]; HTT aggregate: inconclusive

How did C=CCc1cc(OC)ccc1OCCOCCN1CCc2ccccc2C1 do in these assays?
HTT aggregate: -7.7%

Results for O=c1cc(-c2ccccc2Cl)oc2c([N+](=O)[O-])c(O)cc(O)c12 ?
HTT cytoprotect: inconclusive; HTT aggregate: 1.78µM*; PNC inhibitor: inconclusive

Results for C(=Nc1ccc(Nc2ccccc2)cc1)c1ccc2ccccc2c1 ?
HTT cytoprotect: 2.5%[10 µM]; HTT aggregate: 0.3%; PNC inhibitor: -82.5*

How did CCN(c1cccc(C(F)(F)F)c1)S(=O)(=O)c1ccc2c(c1)CCN2C(C)=O do in these assays?
HTT cytoprotect: 6.5%; HTT aggregate: inconclusive; PNC inhibitor: -98.5*

Results for C/C(=N\N1C(=O)c2ccccc2NC1c1ccco1)c1ccccc1O (centres undefined) ?
HTT cytoprotect: -183.9%; HTT aggregate: 7.08µM*

How did CSc1nnc(-c2cc(-c3ccc(C)cc3)nc3ccccc23)o1 do in these assays?
HTT aggregate: -16.0%; PNC inhibitor: 44.8

Results for CCS(=O)(=O)N1Cc2ccccc2CC1C(=O)Nc1nnc(SCc2ccc(C#N)cc2)s1 (centres undefined) ?
HTT cytoprotect: -5.0%[10 µM]; HTT aggregate: 12.6µM*; PNC inhibitor: inconclusive

How did COCCn1c(SCc2ccc(C(=O)OC)o2)nc2cc(Cl)ccc2c1=O do in these assays?
HTT cytoprotect: -0.2%[10 µM]; HTT aggregate: 17.8%; PNC inhibitor: -18.6

Results for O=C(Nc1nnc(-c2ccncc2)o1)c1ccc(Br)s1 ?
HTT cytoprotect: -110.3%; HTT aggregate: 11.2µM*

Results for Cc1cc(C)cc(OCC(=O)NCC2CCCO2)c1 (centres undefined) ?
HTT cytoprotect: 5.5%; HTT aggregate: -12.8%; PNC inhibitor: 64.4

Results for COc1cc(/C=C2\C(=O)N(CCC#N)N=C2C)c(Br)cc1OC(C)C ?
HTT cytoprotect: -18.1%[10 µM]; HTT aggregate: -32.0%; PNC inhibitor: -0.4

What do the screens show for `COC(=O)NCC(c1cccnc1)N1CCN(c2ccccc2)CC1` (centres undefined)?
HTT cytoprotect: 15.0%[10 µM]; HTT aggregate: -17.9%; PNC inhibitor: 0.8

Results for C[C@H](NC(=O)c1nc[nH]c1C(=O)N[C@@H](CCCCNC(=O)OC(C)(C)C)C(=O)OC(C)(C)C)C(=O)OC(C)(C)C ?
HTT cytoprotect: 1.8%[10 µM]; HTT aggregate: -30.5%[9.22 µM]

What do the screens show for `O=C(NN1C(=O)C2C3C=CC(C3)[C@H]2C1=O)c1cccnc1` (some centres undefined)?
HTT cytoprotect: -16.3%[1.9 µM]; HTT aggregate: -7.6%; PNC inhibitor: -97.5*

Results for O=c1c(-c2ccnn2-c2cccc(Cl)c2)cnc2n1CCS2 ?
HTT cytoprotect: -5.7%; HTT aggregate: -5.6%; PNC inhibitor: -80.5*

Results for COc1ccccc1Nc1nc2c(s1)CCC2 ?
HTT cytoprotect: 9.5%[10 µM]; HTT aggregate: inconclusive; PNC inhibitor: 78.1

How did CCOc1ccc(NC(=O)NCc2cccnc2)cc1 do in these assays?
HTT cytoprotect: -33.1%; HTT aggregate: -12.1%

How did COc1ccccc1NC(=O)Cn1cnc2sc(C)c(S(=O)(=O)N3CCCCC3)c2c1=O do in these assays?
HTT aggregate: 28.3%; PNC inhibitor: -113.4*

How did NCCc1nnc(SCc2c(F)cccc2Cl)o1 do in these assays?
HTT cytoprotect: -7.6%; HTT aggregate: 19.0%[9.22 µM]; PNC inhibitor: -103.2*

What do the screens show for `COc1ccc(Nc2nc3nonc3nc2N2CCCCC2)cc1`?
HTT cytoprotect: 4.7%[10 µM]; HTT aggregate: 3.8%[9.22 µM]

What do the screens show for `O=C1Cn2c(nc3ccccc32)N1c1ccccc1F`?
HTT cytoprotect: -7.8%; HTT aggregate: -12.0%; PNC inhibitor: -101.6*

Results for Cc1nn(-c2ccccc2)c(Cl)c1/C=N/NC(=O)c1ccco1 ?
HTT cytoprotect: -86.3%; HTT aggregate: -6.5%; PNC inhibitor: 29.8

What do the screens show for `O=C(O)[C@H]1CCCNC1`?
HTT cytoprotect: -13.2%

Results for CCCCN1C(=O)CCC(C(=O)O)C1c1ccccc1 (centres undefined) ?
HTT cytoprotect: -31.8%; HTT aggregate: -8.1%; PNC inhibitor: -102.0*

What do the screens show for `C/C(=N\S(=O)(=O)c1ccc(C)cc1)N1CCN(S(=O)(=O)c2ccccc2)C1`?
HTT cytoprotect: inconclusive; HTT aggregate: 27.1%; PNC inhibitor: 1.1

Screening data as filed in PubChem BioAssay.
